Sfp inh = qHTS Assay for Inhibitors of Bacillus subtilis Sfp phosphopantetheinyl transferase (PPTase). 4'-phosphopantetheinyl transferase ffp (Bacillus subtilis), Q9F4F7. Biochemical Sfp PPTase activity, qHTS. Potency, µM, inactives show largest response in the series, negative = inhibition, usual class: inhibitors. actives 3.5% (n = 310,000);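 note: the enzyme is Sfp with the accession as filed and its product quenches rhodamine fluorescence; potency is the fitted concentration of half-maximal effect; 0% = enzyme reaction without inhibitor and -100% = no enzyme wells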
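Fluorescence-quenching assay with 15 nM Sfp, 5 uM rhodamine-CoA and 12.5 uM BHQ-2-labelled ybbR peptide in pH 7.6 Hepes/MgCl2 buffer. Enzyme was pre-incubated with compound for 15 min at room temperature. Rate was taken from the 30-min fluorescence change (525/598 nm).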
TCR activator = Activators of T cell receptors: qHTS campaign; Potency, µM (highest dose often 9.22 µM), for the others: top-dose activation of IL-2 secretion, most hits filed as activators; primary human leukocytes, anti-CD3, IL-2 HTRF, 48 h; 330,000 tested, under 10 active; note: % of control where 0% means no effect
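Compounds are tested in HTS on primary human leukocytes co-incubated with a-CD3 beads for 48 hr. IL-2 output is measured by time-resolved FRET.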
uPA surface inh = qHTS for Inhibitors of Cell Surface uPA Generation; cell surface uPA generation assay, qHTS; Potency, µM (series often up to 38.3 µM), inactives show top-dose activity change, negative = inhibition, hits mostly inhibitors; actives 0.31% (n = 330,000); AID 540303, 2011; active = well fitted inhibition curve with a large enough effect; inconclusive = small, poorly fitted or top-dose-only effect; inactive = no such curve, though single readings can be large or run the other way; tested in mouse RAW 264.7 cells; note: potency is the fitted concentration of half-maximal effect; % is set by controls: 0 for no effect and ±100 for the full control effect; nearly all actives have a fitted effect of over 55% in size
ClpP mod = qHTS Assay for Activators of ClpP. purified B. subtilis ClpP, FRET peptide cleavage, 20 min. AID 651965, 2013. ATP-dependent Clp protease proteolytic subunit (Bacillus subtilis (strain 168)), P80244. actives 1.9% (n = 340,000). Potency, µM (highest dose often 57.5 µM), for the others: top-dose activity change, negative = active; active = well fitted falling curve with a large enough effect; inconclusive = small, poorly fitted or top-dose-only effect; inactive = no such curve, though single readings can be large or run the other way; note: potency is the fitted concentration of half-maximal effect; the source files actives as falling curves though it sought activators and does not explain the sign; nearly all actives have a fitted effect of over 65% in size
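ClpP 10 microg/mL final, pH 8 Tris/KCl buffer with BSA, glycerol, Tween-20; compound pinned in; FRET-FV substrate; RT 20 min; Ex320/Em430; ΔFRET vs ADEP 5.8 microM, DMSO, no enzyme.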
The depositor's hits bear a star; ? = inconclusive; . = no result given; [ ] = dose if it differs, or a comment. Sampled rows, rich in hits. Any-hit rate of the full collection: about 4.2%. Unless noted, calls come from the whole dose curve; as a rule, active = well fitted curve in the direction sought with a large enough effect; inconclusive = small, poorly fitted or top-dose-only effect, or another doubt; inactive = no such curve, though single readings can be large; an effect the other way counts as inactive or inconclusive.

SMILES | Sfp inh | TCR activator | uPA surface inh | ClpP mod
Cn1c(=O)n(Cc2ccccc2Cl)c(=O)c2c1[nH]c(=S)n2C | 50.1µM* | -6.7% | 2.4% | .
COc1ccc(NC(=O)CSc2nnc(-c3cccs3)o2)cc1 | . | . | . | 0.5%
O=C(NCCO)Nc1ccc2nc(-c3ccco3)c(-c3ccco3)nc2c1 | 17.8µM* | . | . | .
O=C(Nc1ccccc1)c1ccccc1N=Cc1cccc(O)c1 | -9.7% | -5.3% | -3.7% | .
c1ccc(-c2sc3ccccc3c2-c2ccc(OCCN3CCOCC3)cc2)cc1 | . | 10.9% | 12.9% | 31.6µM*
COC(=O)c1sc2nc[nH]c(=O)c2c1C | 13.4% | -3.0% | 0.3% | 15.8µM*
COc1ccc(C)cc1NC(=O)CNC(c1ccccc1)c1ccc(C)cc1 (centres undefined) | -3.7% | -4.9% | 1.78µM* | -0.9%
COc1ccc(-c2nc(-c3ccccn3)no2)cc1 | -3.3% | -1.0% | 1.41µM* | -2.7%
O=C(O/N=C1/CCSc2ccccc21)c1ccccc1 | 79.4µM* | 0.5% | 6.5% | -6.4%
COc1ccc(-n2c(N)c(C(=O)NCc3ccco3)c3nc4ccccc4nc32)cc1 | 25.1µM* | 2.7% | 1.2% | 31.6µM*
Cc1c(F)c(N2CCNC(C)C2)cc2c1c(=O)c(C(=O)O)cn2C1CC1 (centres undefined) | 16.3% | . | . | .
O=C(COC(=O)CNC(=O)c1cccc([N+](=O)[O-])c1)NCc1ccco1 | 3.5% | -4.2% | 1.4% | 0.2%
S=C1Nc2ccccc2CS1 | . | . | . | -1.6%
CCOC(=O)c1sc(=S)n(-c2ccc3c(c2)OCO3)c1N | 28.2µM* | -0.5% | . | -1.9%
COc1ccc(/C=N/Nc2ccccn2)cc1O | 50.1µM* | -0.7% | 0.8% | .
CC(=O)CSc1nc(-c2ccccc2)c(-c2ccccc2)o1 | -11.8% | 5.3% | ? | 28.2µM*
CCCCCCCCCC[N+](C)(C)CC/C=C1/c2ccccc2Sc2ccc(Cl)cc21 | 31.6µM* | -0.4% | -12.3% | -2.6%
Oc1oc(-c2ccccc2)nc1C=Nc1ccccc1 | -12.3% | 0.7% | -11.2% | -1.0%
N#C/C(=C\c1c(N2CCC(C(N)=O)CC2)nc2ccccn2c1=O)C(=O)NCc1ccco1 | 8.0% | -2.4%[46.1 µM] | 1.7% | 25.1µM*
CC(=O)c1sc(Nc2nc3cc4c(cc3s2)OCO4)nc1C | ? | 3.7% | 1.0% | .
CCC(=O)NC(c1cccs1)c1ccc2cccnc2c1O (centres undefined) | ? | -4.5% | ? | 1.7%
CC1CCc2c(sc(NC(=O)COc3ccccc3C(C)(C)C)c2C#N)C1 (centres undefined) | . | . | . | 0.6%
COc1cccc(CCNC(=O)Cn2c(-c3cccs3)cc3ccccc32)c1 | . | . | . | 4.4%
Cc1nnc(SCc2cc(=O)[nH]c(=S)[nH]2)s1 | 20µM* | . | -3.0% | .
COc1ccccc1-c1nc(-c2ccc(C)nc2OC)no1 | 13.3% | 10.6% | -3.0% | 14.1µM*
SMILES | Sfp inh | TCR activator | uPA surface inh | ClpP mod
Cc1cc(=O)n(Cc2cccc(Cl)c2)c2c1c(C)nn2C | . | . | . | -24.2%
CN(c1ccccc1C(=O)NC1CCCCC1)S(=O)(=O)c1ccccc1 | 12.7% | -5.6% | 3.5% | 3.1%
CCN(CC)c1ccc(N=Nc2ncn[nH]2)cc1 | 8.91µM* | 0.8% | -12.2% | .
CCOC(=O)N1CCN(c2nc3ccccc3nc2C(C#N)S(=O)(=O)c2ccc(C)cc2)CC1 (centres undefined) | 14.1% | -8.9% | 3.8% | 31.6µM*
Cc1cc(C)nc(SCc2nnc(SCC(=O)Nc3ccccc3C)n2Cc2ccco2)n1 | 50.1µM* | . | 0.6% | -2.3%
COc1cc(OC)c(/C=C/c2ccncn2)c(OC)c1 | . | . | . | -11.0%
CC1CCN(c2nc3ccc(C(=O)NCCCN4CCCCC4C)cc3s2)CC1 (centres undefined) | 3.8% | 1.5% | 11.2µM* | 4.7%
COC(=O)c1sccc1NC(=O)CCC1CCCCC1 | -2.6% | -10.5%[46.1 µM] | 1.7% | 0.4%
CC(=O)N[C@H](CC(C)C)C(=O)O | -4.8% | . | . | .
Cn1cc(C2NC(=O)c3ccccc3N2)c2ccccc21 (centres undefined) | . | -1.5% | -14.8% | 28.2µM*
CCN(CC)Cc1cc(O)c(CN(CC)CC)cc1O | 10µM* | -0.1% | 5.7% | -8.5%
O=C(CCN1C(=O)/C(=C/c2ccc(Cl)cc2)SC1=S)NC1C=CS(=O)(=O)C1 (centres undefined) | -3.2% | 2.2% | 5.4% | -1.4%
Cc1ccc(N2C(=O)C3C4C=CC(CNC(=S)N5CCN(c6ccccc6)CC5)(O4)C3C2=O)cc1 (centres undefined) | 12.6µM* | 0.3% | -0.2% | 1.0%
O=C(CN(c1ccc2c(c1)OCCO2)S(=O)(=O)c1ccccc1)N1CCN(Cc2ccccc2)CC1 | 10.8% | -3.5% | . | 31.6µM*
CCOc1ccc(C(Nc2cccnc2)c2cc(Cl)c3cccnc3c2O)cc1 (centres undefined) | ? | 1.3% | -3.4% | 3.6%
CCOc1cc(S(=O)(=O)NCCc2ccccc2C)c(OCC)cc1-n1cnnn1 | -1.1% | 0.1% | -3.2% | 31.6µM*
CCOC(=O)C(C#N)=C1CCC=C(C)C1 | . | . | . | -0.1%
CCCCNC(=O)COC(=O)c1ccc(Cl)c(S(N)(=O)=O)c1 | -14.7% | 4.8% | -3.0% | 14.1µM*
CC(C(=O)N(C)Cc1cccc(F)c1)N1CCN(S(=O)(=O)c2ccc3c(c2)OCCCO3)CC1 (centres undefined) | . | -0.1% | -3.7% | -1.6%
CCOc1cccc(-c2c(C(=O)N/N=C(\C)c3ccncc3)nnn2-c2nonc2N)c1 | 14.8% | 6.9% | 0.3% | -1.1%
O=C(/C=C/c1ccc(Cl)cc1Cl)Nc1cccc(S(=O)(=O)NC2=NCCC2)c1 | 12.8% | -9.6% | 4.47µM* | -3.5%
Clc1ccc(-c2nnc(-c3ccco3)o2)cc1 | 4.3% | 3.4% | -11.3% | 11.5%
Cc1coc2c1c(C)cc1oc(=O)c(CC(=O)NCCc3ccc(Cl)cc3)c(C)c12 | . | . | . | -23.0%
O=[N+]([O-])c1cccc(C=Nc2cccc3ccccc23)c1O | 2.7% | -2.0% | -1.9% | .
N#Cc1ncc(-c2ccc3c(c2)OCCOCCOCCOCCOCCO3)nc1C#N | 3.1% | -0.1%[46.1 µM] | -1.8% | 31.6µM*
SMILES | Sfp inh | TCR activator | uPA surface inh | ClpP mod
CCN(CC(=O)NCc1ccc(Cl)cc1)C(=O)/C=C/c1ccc(Cl)c([N+](=O)[O-])c1 | 79.4µM* | 5.9% | -29.4% | -13.2%
Cc1noc(/C=C/c2ccco2)c1S(=O)(=O)N1CCC(C(=O)N2CCc3ccccc3C2)CC1 | 56.2µM* | -7.7% | -12.9% | -3.2%
O=C(CCCOc1ccccc1)Nc1ccc(Br)cc1 | . | -8.9% | -0.1% | 1.0%
Cc1ccc(C2C3=C(CCCC3=O)Nc3[nH]c(=S)[nH]c(=O)c32)cc1 (centres undefined) | 7.94µM* | -7.5% | . | 8.6%
O=C(Nc1nc(=O)c2ccccc2s1)c1ccc(Cl)cc1 | 25.1µM* | 4.8% | -8.6% | -7.9%
COc1ccccc1CNC(=O)Cn1c(=O)c2cccn2c2cccnc21 | -9.7% | 5.1% | 8.6% | -22.9%
CCCC(C)c1nnc(NC(=O)c2cc(C(=O)OC)cc([N+](=O)[O-])c2)s1 (centres undefined) | 14.1µM* | 0.4% | . | 2.6%
N#CC1(Nc2cccc(Cl)c2)CCCC1 | . | 8.1% | 1.6% | .
O=C(OCC(=O)N1CCN(C(=O)c2ccco2)CC1)c1cc(-c2ccco2)nc2ccccc12 | -103.3% | 0.8% | . | -23.3%
O=c1cc(CN2CCN(c3ccc(O)cc3)CC2)nc2scc(-c3ccccc3)n12 | 56.2µM* | 3.0% | -3.3% | 0.7%

Source: PubChem BioAssay
